In all, about 310,000 compounds went through this assay and about 2,600 (0.84%) were called active. This is one part of a sample in which actives are shown more often than they occur. Unmarked numbers belong to inactive results.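 The calls were made as follows: active = fluorescence ratio B-score at or below minus 3 SD of library scores, with starting-brightness B-score within 2 SD (cut at about -4.2 in these data); inactive = the rest.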
molecular target: Inward rectifier potassium channel 2 (Mus musculus) (UniProt P35561); test: blocks the mouse Kir2.1 inward-rectifier potassium channel (AID 1672); conditions: HEK293-Kir2.1, FluxOR thallium flux fluorescence; at 10 µM; stronger effect = lower value;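 also: channel flux triggered by added potassium and thallium sulfate stimulus; B-score of peak minus minimum fluorescence over baseline after thallium stimulus; more negative B-score means stronger Kir2.1 block with less thallium influx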
Sequence (P35561 whole entry, looked up): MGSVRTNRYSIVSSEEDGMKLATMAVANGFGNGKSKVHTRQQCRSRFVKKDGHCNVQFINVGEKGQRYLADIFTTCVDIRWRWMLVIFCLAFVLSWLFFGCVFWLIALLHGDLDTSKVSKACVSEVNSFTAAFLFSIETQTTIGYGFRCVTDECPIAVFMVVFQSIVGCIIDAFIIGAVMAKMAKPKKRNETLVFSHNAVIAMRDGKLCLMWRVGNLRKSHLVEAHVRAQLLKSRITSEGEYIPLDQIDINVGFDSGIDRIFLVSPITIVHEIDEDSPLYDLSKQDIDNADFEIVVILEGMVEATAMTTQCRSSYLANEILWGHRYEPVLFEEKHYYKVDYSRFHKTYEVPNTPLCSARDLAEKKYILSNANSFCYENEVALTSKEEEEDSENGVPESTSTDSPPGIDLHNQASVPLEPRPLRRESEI

| Structure (SMILES) | B-score |
| --- | --- |
| CC(NC(=O)c1ccc(N2CCNCC2)c([N+](=O)[O-])c1)C12CC3CC(CC(C3)C1)C2 (configuration not stated) | -8.06 (active) |
| O=C(Nc1ccc(S(=O)(=O)N2CCCCC2)cc1)C1CCN(C(=O)c2ccc(F)cc2)CC1 | -0.97 |
| c1ccc(CSc2nnc(-c3ccco3)c(-c3ccco3)n2)cc1 | 0.54 |
| COc1ccc(/C=C/CN2CCCC(C(=O)c3cc(F)ccc3F)C2)cc1 (configuration not stated) | -4.21 (active) |
| O=C(COC(=O)Cc1c[nH]c2ccccc12)NCCc1ccccc1 | -1.86 |
| Cc1cc(C)cc(NC(=O)COc2coc(CN3CCN(c4ccccc4)CC3)cc2=O)c1 | 0 |
| CCOC(=O)C1Nc2ccc(C(F)(F)F)cc2C2C=CCC12 (configuration not stated) | 1.69 |
| O=S(=O)(O)Oc1c[nH]c2ccccc12 | 0.01 |
| COc1ccc(CCNC(=O)C(=O)NCC2CCCN2S(=O)(=O)c2cccs2)cc1OC (configuration not stated) | -0.91 |
| O=C(Nc1nc2ccc([N+](=O)[O-])cc2s1)c1ccc(S(=O)(=O)N2CCCc3ccccc32)cc1 | 1.56 |
| Cn1cccc1-c1nc2ccccc2n1C | -0.13 |
| O=C(Cc1c[nH]c2ccccc12)OCCOC(=O)Cc1c[nH]c2ccccc12 | -7.97 (active) |
| Cn1c(SCC(=O)N2CCCc3ccccc32)nc2ccccc2c1=O | -6.03 (active) |
| CN1c2ccccc2-c2nc3ccccc3n2C1c1ccco1 (configuration not stated) | -4.99 (active) |
| Cc1ccc(-c2nn(-c3ccccc3)cc2C(=O)NCCCN2CCCC2=O)cc1 | -0.8 |
| O=C(NC1CCCCC1)c1ccc(-c2ccc(Cl)cc2)o1 | 1.25 |
| CCCCn1c(N)c(N(CCOC)C(=O)c2sc3ccccc3c2Cl)c(=O)[nH]c1=O | -0.1 |
| Cc1ccc(C(=O)NNC(=O)C(C)Oc2ccc3ccccc3c2)o1 (configuration not stated) | 0.32 |
| O=C(Nc1cccc(-c2cccc(Cl)c2)c1)C1CCN(C2CCC2)CC1 | -4.84 (active) |
| CN(CC(=O)Nc1cccc(F)c1)C(=O)C1=COCCO1 | -0.96 |
| O=C(Cc1ccccc1)NCc1ccc(F)cc1 | 0.8 |
| CCOC(=O)c1cc(NC(=O)c2cccnc2)ccn1 | 0.04 |
| CCCOc1ccc(Cl)cc1Nc1nc(NCCO)nc(N2CCCC2)n1 | 0.67 |
| NC(=O)CSc1nnc(NC(=O)c2ccc3ccccc3c2)s1 | 1.23 |
| CC(Oc1ccc(F)cc1)C(=O)Nc1ccccc1C(=O)NC1CC1 (configuration not stated) | -5.66 (active) |

| Structure (SMILES) | B-score |
| --- | --- |
| Cc1nnc(SCc2ccc(C(=O)c3ccc(Cl)cc3)o2)n1-c1ccccc1 | -6.19 (active) |
| Cc1ccc2nc(SCC(=O)N3CCN(c4ccccc4)CC3)nc(=O)n2c1 | -0.66 |
| Cc1cc(OCC(=O)N(C)c2c(N)n(Cc3ccccc3)c(=O)[nH]c2=O)c(C(C)C)cc1Cl | -0.39 |
| COc1ccc(C)cc1S(=O)(=O)Nc1cc2c3c(c1)CCC(=O)N3CCC2 | 0.54 |
| CC1CC(=O)Nc2ccccc2N1S(=O)(=O)c1cccs1 (configuration not stated) | -0.1 |
| COc1c(C=O)c(CCN(C)C(=O)c2ccc(F)cc2)cc2c1OCO2 | -4.35 (active) |
| O=C(NCC1CC1)c1onc(CSc2ccccc2)c1C(=O)NCC1CC1 | -0.33 |
| CCOC(=O)C(C)Sc1nnc(CSc2nc3nc(C)cc(C)n3n2)o1 (configuration not stated) | 0.45 |
| O=C(Nc1cccnc1)c1cc(Cl)ccc1Cl | 0.72 |
| O=S(=O)(NCCCc1ccccc1)c1ccc(Br)cc1 | -0.26 |
| OCCNCCOc1ccc(Cl)c(Cl)c1 | 0.04 |
| CC(CCc1ccc(O)cc1)NCc1ccc(Cl)cc1Cl (configuration not stated) | -1.22 |
| CCCCC(=O)NCc1ccc(F)cc1 | 0.15 |
| O=C(O)C1CC=CCC1C(=O)Nc1ccccc1C(=O)N1CCN(c2ccccc2)CC1 (configuration not stated) | -0.23 |
| Cc1cc(OCCN2CCCC2)cc(C(C)C)c1 | -4.28 (active) |
| O=C(N/N=C/c1cc(Br)c(O)c([N+](=O)[O-])c1)C(O)(c1ccccc1)c1ccccc1 | 1.06 |
| COc1ccccc1C(=O)N1CC2(C)CC1CC(C)(C)C2 (configuration not stated) | -0.99 |
| COc1ccc(/C=N/NC(=O)c2cc(-c3cccc(C)c3)nc3ccccc23)cc1O | -0.5 |
| CCCC(=O)N1CCc2[nH]c3ccccc3c2C1 | 0.74 |
| CCOC(=O)N1CCN(C(=O)COc2ccc3oc4c(c3c2)CCCC4)CC1 | 0.58 |
| CC1CCC2(CC1)NC(=O)N(CC(=O)c1ccc3c(c1)OCO3)C2=O (configuration not stated) | 0.27 |
| COc1ccccc1CCNS(=O)(=O)c1cc2c3c(c1)C(C)C(=O)N3CCC2 (configuration not stated) | -5.71 (active) |
| O=C(NCCCc1ccccc1)C(=O)NCC1OCCN1S(=O)(=O)c1ccccc1 (configuration not stated) | 0.45 |
| CCc1ccc(-c2nn(-c3ccccc3)cc2CSC(=N)N)cc1 | -10.6 (active) |
| COc1cc(OC)c2ccc(=O)oc2c1C(CCN1CCN(c2ccccc2)CC1)c1ccc2c(c1)OCO2 (configuration not stated) | -0.17 |

| Structure (SMILES) | B-score |
| --- | --- |
| CCN(CC(=O)Nc1cccc(S(=O)(=O)N2CCCCC2)c1)Cc1ccccc1 | -0.91 |
| Cc1cc(C)cc(OCc2nnc(SCC(=O)OC3CCCCC3)o2)c1 | 2.83 |
| O=C(Nc1cccc2c1CCCC2)c1ccc(F)cc1 | -0.09 |
| CCCC(=O)C1CCN(Cc2ccccc2)CC1 | -3.46 |
| COc1ccc(NC(=O)CN(C)C(=O)c2ccc(NC3CC3)c([N+](=O)[O-])c2)cc1 | 0.91 |
| COc1ccc(N(Cc2ccccc2)S(=O)(=O)c2cccc(C(=O)O)c2)cc1 | -0.29 |
| Clc1ccc(-c2cc(C3CCNCC3)[nH]n2)c(Cl)c1 | -12.6 (active) |
| COc1cc(N)c(Cl)cc1C(=O)OCC(=O)c1ccc2c(c1)NC(=O)CO2 | 0.6 |
| CC(C)NC(=S)N1CCN(C(c2ccccc2)c2ccccc2)CC1 | 0.81 |
| O=C1[C@H]2[C@@H](c3ccc(Cl)cc3)N3C(=O)N(c4cccc(F)c4)C(=O)[C@@]3(Cc3ccccc3)[C@H]2C(=O)N1C1CCCCC1 | 1.66 |
| Cc1ccc(OCc2nc3ccccc3n2C)cc1 | -0.43 |
| O=C(Nc1ccccc1Cl)/C(Cl)=C(\Cl)S(=O)c1ccccc1 (configuration not stated) | -14.3 (active) |
| C=CCOc1ccc(/C=C/C(=O)OC(C)C(=O)Nc2ccc(NC(C)=O)cc2)cc1 (configuration not stated) | 1.98 |
| COc1ccc(-c2csc3ncnc(N4CCN(S(=O)(=O)c5cccc(F)c5)CC4)c23)cc1 | 0.02 |
| C=CCc1cc(S(=O)(=O)c2ccc(O)c(CC=C)c2)ccc1O | -6.7 (active) |
| CC1(C)C/C(=N/Nc2ccc([N+](=O)[O-])cc2[N+](=O)[O-])C(C)(C)O1 | -0.99 |
| CCCCOC(=O)CNc1nnc(SCC(=O)OCC)[nH]c1=O | -5.69 (active) |
| Cc1ncc(CO)c(/C=N/NC(=O)c2cccc(S(=O)(=O)N3CCCC3)c2)c1O | -1.2 |
| CN(C1CCS(=O)(=O)C1)S(=O)(=O)c1ccc2ccccc2c1 (configuration not stated) | -2.88 |
| COc1cccc(OCCCN2CCCCCC2)c1 | 0.91 |
| COc1ccc(Nc2ncnc3sc(-c4ccccc4)cc23)c(OC)c1 | 0 |
| O=C(Nc1cc(Cl)ccc1N1CCOCC1)c1ccc(N2CCCC2=O)cc1 | -0.11 |
| CCCOc1ccc(Cn2ccnc2)cc1[N+](=O)[O-] | -0.79 |
| Cc1cc(NC(=O)CCS(=O)(=O)c2ccc(F)cc2)no1 | -0.47 |
| N=c1c2c(-c3ccccc3)c(-c3ccccc3)oc2ncn1Cc1ccco1 | 1.16 |

| Structure (SMILES) | B-score |
| --- | --- |
| COc1ccc(CNC(=O)C(=O)N2CCC3(CC2)OCCN3S(=O)(=O)c2ccc(C)cc2)cc1 | 0.4 |
| COc1ccc(C(C#N)(CC(=O)O)c2cnccn2)cc1OC (configuration not stated) | -2.49 |
| CCCNC(=O)CSc1nc(Cc2ccccc2)nc2ccccc12 | -5.07 (active) |
| CCCCn1c(N)c(N(Cc2ccccc2OC)C(=O)COc2cc(C)ccc2Cl)c(=O)[nH]c1=O | 0.8 |
| COc1ccc(Nc2nnc(C)c3ccccc23)cc1 | -0.1 |
| CC(CN1CCCCC1)c1ccccc1 (configuration not stated) | -0.88 |
| CCOc1ccc(C(C)=O)cc1COC(=O)CNC(=O)c1cccs1 | -0.97 |
| O=C(c1cc(-c2ccco2)nc2ccccc12)N(Cc1nnc(-c2ccc(Cl)cc2)o1)C1CC1 | -1.19 |
| CSc1ccc(CN2C(=O)NC3(CCCCCC3)C2=O)cc1 | 1.22 |
| COc1ccc(-c2nn(-c3ccccc3)cc2/C=C2/SC(=S)N(CCCC(=O)O)C2=O)c(C)c1 | 0.15 |
| CCn1c(=O)cc(SCC(=O)NCCC2=CCCCC2)c2ccccc21 | -8.59 (active) |
| COc1ccc(Cl)cc1NC(=O)CN1CCN(C(=O)N2CCOCC2)CC1 | -2.11 |
| CSc1ncc(Sc2ccccc2)c(C(=O)O)n1 | 0.25 |
| O=C(CCl)NNc1nc(-c2ccccc2)c2cc(Cl)ccc2n1 | 0.44 |
| OCc1ccc(-c2ccccc2)c(-c2ccccc2)c1 | -1.83 |
| COc1ccc(NC(=O)c2cc(-c3ccc(C)cc3)on2)cc1 | 0.92 |
| Cc1nnc(SCC(=O)N2CCN(c3ccccc3)CC2)n1-c1ccccc1 | 0.71 |
| CCOC(=O)CN(C)Cc1c[nH]c2ccccc12 | 0.81 |
| OCCNCc1cccc(OCc2ccccc2Cl)c1 | -5.85 (active) |
| COc1ccc(S(=O)(=O)N2CCCCC2)cc1NC(=O)COc1ccccc1 | 0.95 |
| CC(=O)Nc1ccc(NC(=O)CSC2=NS(=O)(=O)c3ccccc3N2)cc1 | 1.78 |
| Cc1ccc(C)c(OCCC(=O)OCC(=O)NC(=O)NCc2ccccc2)c1 | -1.35 |

From PubChem BioAssay AID1672 (Johns Hopkins Ion Channel Center, 2009)
